# Columns and labels:
# Test in all cases: DAPPL (digital affinity profiling via proximity ligation, sequencing); 10 mM Tris-HCl pH 7.5, 50 mM NaCl, 1 mM DTT, 4% glycerol, room temperature, 30 min; GST-TFs on glutathione beads, 16-mer random dsDNA library, 0.1% formaldehyde crosslink after washing; high values mean tight binding
# FLI1 = biological target: T1, FLI1 (Homo sapiens, UniProt Q01543 1-452); conditions: protein: recombinant; tags: N-terminal GST; dsDNA, one strand shown
# T1 sequence: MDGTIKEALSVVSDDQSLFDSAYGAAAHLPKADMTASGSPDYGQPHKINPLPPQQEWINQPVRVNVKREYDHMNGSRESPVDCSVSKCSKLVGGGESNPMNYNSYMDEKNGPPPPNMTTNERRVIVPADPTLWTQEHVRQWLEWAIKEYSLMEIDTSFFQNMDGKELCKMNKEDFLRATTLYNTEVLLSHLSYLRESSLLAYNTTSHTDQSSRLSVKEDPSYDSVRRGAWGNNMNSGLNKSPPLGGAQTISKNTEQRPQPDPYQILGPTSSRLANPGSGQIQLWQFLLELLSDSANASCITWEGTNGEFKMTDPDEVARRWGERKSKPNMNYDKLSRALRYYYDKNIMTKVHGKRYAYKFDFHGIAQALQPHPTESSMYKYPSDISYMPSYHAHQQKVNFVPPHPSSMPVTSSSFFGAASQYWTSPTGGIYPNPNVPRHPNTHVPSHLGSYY
# Summary of the method: (§1)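 A tag-only sample was pooled with DNA-barcoded human transcription factors that had been expressed in yeast as GST fusions and captured on glutathione beads. The pools were incubated for 30 min at room temperature with 200 nmole of a random double-stranded 16-mer DNA library in Tris/NaCl/DTT/glycerol buffer, then washed, crosslinked with 0.1% formaldehyde, proximity-ligated (BsaI/T4 ligase, 1 h, 37 °C), PCR-amplified and sequenced on an Illumina NextSeq500. Binding signal is each hexamer's read frequency for a factor divided by its frequency for the tag-only sample.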
# ELK1 = biological target: T2, ELK1 (Homo sapiens, UniProt P19419 1-428); conditions: protein: recombinant; tags: N-terminal GST; dsDNA, one strand shown
# T2 sequence: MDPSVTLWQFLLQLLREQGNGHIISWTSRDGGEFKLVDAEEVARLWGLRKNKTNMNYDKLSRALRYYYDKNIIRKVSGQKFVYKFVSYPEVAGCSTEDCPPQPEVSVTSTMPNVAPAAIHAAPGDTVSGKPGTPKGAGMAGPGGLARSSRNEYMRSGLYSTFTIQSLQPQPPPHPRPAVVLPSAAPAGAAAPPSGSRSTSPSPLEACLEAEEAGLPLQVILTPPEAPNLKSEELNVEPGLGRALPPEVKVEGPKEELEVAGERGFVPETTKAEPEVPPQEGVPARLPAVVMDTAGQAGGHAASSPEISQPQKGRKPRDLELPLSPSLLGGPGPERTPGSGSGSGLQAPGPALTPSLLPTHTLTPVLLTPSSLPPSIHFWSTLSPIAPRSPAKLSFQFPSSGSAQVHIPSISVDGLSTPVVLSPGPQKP
# Summary of the method: as §1
# GABPA = biological target: T3, GABPA (Homo sapiens, UniProt Q06546 1-454); conditions: protein: recombinant; tags: N-terminal GST; dsDNA, one strand shown
# T3 sequence: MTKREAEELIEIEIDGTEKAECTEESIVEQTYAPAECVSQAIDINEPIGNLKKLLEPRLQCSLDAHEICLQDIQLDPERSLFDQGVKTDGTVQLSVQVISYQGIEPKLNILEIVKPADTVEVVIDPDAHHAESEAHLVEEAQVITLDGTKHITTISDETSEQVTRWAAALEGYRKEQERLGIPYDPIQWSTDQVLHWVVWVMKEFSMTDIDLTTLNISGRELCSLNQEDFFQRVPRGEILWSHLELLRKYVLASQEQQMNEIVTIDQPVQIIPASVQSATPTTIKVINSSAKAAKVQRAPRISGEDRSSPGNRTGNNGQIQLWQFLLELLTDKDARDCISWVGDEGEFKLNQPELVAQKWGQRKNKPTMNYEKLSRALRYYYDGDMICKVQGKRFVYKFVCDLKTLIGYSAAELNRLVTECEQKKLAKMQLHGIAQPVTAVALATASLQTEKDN
# Summary of the method: as §1
# ERG = biological target: T4, ERG (Homo sapiens, UniProt P11308 1-479); conditions: protein: recombinant; tags: N-terminal GST; dsDNA, one strand shown
# T4 sequence: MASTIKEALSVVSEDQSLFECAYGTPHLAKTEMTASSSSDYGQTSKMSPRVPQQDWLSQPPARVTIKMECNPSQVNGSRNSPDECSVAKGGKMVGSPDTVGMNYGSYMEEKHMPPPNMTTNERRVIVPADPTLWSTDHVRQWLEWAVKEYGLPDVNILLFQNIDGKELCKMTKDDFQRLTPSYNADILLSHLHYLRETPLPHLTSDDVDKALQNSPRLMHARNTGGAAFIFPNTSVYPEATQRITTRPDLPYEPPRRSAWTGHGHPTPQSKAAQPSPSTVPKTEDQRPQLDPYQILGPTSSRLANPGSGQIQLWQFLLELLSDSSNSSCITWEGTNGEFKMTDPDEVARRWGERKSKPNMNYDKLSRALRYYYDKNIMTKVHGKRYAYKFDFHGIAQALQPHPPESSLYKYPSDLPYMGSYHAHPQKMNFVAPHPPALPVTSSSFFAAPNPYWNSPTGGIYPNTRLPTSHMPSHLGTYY
# Summary of the method: as §1
# ELF1 = ELF1 (Homo sapiens, UniProt P32519 1-619); conditions: protein: recombinant; tags: N-terminal GST; dsDNA, one strand shown
# Sequence of ELF1 (P32519 whole entry): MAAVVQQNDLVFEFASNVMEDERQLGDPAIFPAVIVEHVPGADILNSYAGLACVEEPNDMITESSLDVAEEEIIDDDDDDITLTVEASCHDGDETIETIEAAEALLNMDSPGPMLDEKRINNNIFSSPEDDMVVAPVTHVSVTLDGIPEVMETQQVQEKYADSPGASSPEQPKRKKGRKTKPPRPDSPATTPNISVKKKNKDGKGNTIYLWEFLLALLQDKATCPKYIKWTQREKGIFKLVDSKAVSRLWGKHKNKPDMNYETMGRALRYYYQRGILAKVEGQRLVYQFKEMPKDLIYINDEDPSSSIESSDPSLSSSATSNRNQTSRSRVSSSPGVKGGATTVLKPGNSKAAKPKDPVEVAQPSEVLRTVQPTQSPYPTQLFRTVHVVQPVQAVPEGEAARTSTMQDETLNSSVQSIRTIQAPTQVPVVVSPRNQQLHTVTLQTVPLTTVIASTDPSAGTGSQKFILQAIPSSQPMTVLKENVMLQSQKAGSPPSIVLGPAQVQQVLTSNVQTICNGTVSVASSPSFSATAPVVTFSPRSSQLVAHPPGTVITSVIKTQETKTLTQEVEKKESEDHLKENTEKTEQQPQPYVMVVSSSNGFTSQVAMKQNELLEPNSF
# Summary of the method: as §1
# EHF = biological target: T5, EHF (Homo sapiens, UniProt Q9NZC4 1-300); conditions: protein: recombinant; tags: N-terminal GST; dsDNA, one strand shown
# T5 sequence: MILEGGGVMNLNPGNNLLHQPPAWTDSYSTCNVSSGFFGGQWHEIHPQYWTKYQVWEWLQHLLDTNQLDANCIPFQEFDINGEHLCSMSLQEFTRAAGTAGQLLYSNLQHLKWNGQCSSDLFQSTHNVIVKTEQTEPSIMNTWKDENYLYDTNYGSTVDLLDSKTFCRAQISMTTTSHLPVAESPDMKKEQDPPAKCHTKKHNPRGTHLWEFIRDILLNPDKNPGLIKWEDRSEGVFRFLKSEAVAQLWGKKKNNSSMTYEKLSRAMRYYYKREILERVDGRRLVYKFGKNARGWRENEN
# Summary of the method: as §1
# SPI1 = SPI1 (Homo sapiens, UniProt P17947 1-270); conditions: protein: recombinant; tags: N-terminal GST; dsDNA, one strand shown
# Summary of the method: as §1
# SPIB = SPIB (Homo sapiens, UniProt Q01892 1-262); conditions: protein: recombinant; tags: N-terminal GST; dsDNA, one strand shown
# Sequence of SPIB (Q01892 whole entry): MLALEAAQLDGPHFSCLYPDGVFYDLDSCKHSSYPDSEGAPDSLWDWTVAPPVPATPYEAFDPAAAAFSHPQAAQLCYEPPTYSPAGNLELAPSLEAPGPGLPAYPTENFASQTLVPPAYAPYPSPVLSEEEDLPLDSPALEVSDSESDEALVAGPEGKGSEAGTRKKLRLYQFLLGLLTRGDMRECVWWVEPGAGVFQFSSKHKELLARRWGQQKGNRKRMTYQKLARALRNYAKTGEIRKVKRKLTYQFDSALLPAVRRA
# Summary of the method: as §1
# ELK3 = biological target: T6, ELK3 (Homo sapiens, UniProt P41970 1-407); conditions: protein: recombinant; tags: N-terminal GST; dsDNA, one strand shown
# T6 sequence: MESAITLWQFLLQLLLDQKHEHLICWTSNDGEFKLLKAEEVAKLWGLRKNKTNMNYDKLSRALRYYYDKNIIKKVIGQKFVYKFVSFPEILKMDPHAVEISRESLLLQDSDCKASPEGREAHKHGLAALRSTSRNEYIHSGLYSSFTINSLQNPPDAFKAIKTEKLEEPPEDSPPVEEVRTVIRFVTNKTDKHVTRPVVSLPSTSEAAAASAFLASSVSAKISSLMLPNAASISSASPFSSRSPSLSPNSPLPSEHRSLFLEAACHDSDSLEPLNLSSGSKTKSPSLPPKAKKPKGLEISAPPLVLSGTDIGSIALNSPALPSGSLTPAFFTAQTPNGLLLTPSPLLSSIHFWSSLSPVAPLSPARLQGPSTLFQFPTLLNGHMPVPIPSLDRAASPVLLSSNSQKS
# Summary of the method: as §1
# FEV = biological target: T7, FEV (Homo sapiens, UniProt Q99581 1-238); conditions: protein: recombinant; tags: N-terminal GST; dsDNA, one strand shown
# T7 sequence: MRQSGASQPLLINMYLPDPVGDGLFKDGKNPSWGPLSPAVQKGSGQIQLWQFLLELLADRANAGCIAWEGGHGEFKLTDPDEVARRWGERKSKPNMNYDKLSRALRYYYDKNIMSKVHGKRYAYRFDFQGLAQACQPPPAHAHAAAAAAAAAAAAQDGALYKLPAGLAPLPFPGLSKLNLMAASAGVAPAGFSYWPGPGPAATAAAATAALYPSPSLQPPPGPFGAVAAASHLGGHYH
# Summary of the method: as §1
# ETV5 = ETV5 (Homo sapiens, UniProt P41161 1-510); conditions: protein: recombinant; tags: N-terminal GST; dsDNA, one strand shown
# Sequence of ETV5 (P41161 whole entry): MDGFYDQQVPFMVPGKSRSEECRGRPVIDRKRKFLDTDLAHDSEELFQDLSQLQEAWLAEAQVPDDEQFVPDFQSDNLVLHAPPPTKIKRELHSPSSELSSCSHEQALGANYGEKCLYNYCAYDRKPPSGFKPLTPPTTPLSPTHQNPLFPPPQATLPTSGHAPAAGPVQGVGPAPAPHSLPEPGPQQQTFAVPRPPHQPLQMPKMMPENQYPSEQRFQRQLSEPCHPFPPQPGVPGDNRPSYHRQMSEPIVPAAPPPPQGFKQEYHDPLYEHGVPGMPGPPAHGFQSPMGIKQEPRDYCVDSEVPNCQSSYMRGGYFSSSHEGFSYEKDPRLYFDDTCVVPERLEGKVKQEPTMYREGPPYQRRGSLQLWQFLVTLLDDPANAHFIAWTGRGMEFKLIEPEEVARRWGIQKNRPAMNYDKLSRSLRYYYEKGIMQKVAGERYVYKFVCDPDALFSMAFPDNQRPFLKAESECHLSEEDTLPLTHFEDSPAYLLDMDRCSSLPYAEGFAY
# Summary of the method: as §1
# HSF1 = HSF1 (Homo sapiens, UniProt Q00613 1-529); conditions: protein: recombinant; tags: N-terminal GST; chain copies: 3; dsDNA, one strand shown
# Sequence of HSF1 (Q00613 whole entry): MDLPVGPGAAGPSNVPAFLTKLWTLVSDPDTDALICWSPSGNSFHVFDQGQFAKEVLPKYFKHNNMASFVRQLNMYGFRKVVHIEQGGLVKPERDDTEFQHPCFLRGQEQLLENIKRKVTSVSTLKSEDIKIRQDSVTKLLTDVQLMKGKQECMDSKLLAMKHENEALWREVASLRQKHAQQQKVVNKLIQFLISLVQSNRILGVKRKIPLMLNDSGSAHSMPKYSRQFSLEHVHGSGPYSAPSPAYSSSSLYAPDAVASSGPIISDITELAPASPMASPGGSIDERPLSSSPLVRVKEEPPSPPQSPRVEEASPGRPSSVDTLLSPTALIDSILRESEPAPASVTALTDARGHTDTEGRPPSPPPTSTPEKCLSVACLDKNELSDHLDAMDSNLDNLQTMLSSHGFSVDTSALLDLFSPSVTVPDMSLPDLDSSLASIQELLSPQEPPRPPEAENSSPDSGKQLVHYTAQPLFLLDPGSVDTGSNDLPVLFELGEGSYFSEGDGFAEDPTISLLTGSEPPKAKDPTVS
# Summary of the method: as §1
# SPIC = biological target: T8, SPIC (Homo sapiens, UniProt Q8N5J4 1-248); conditions: protein: recombinant; tags: N-terminal GST; dsDNA, one strand shown
# T8 sequence: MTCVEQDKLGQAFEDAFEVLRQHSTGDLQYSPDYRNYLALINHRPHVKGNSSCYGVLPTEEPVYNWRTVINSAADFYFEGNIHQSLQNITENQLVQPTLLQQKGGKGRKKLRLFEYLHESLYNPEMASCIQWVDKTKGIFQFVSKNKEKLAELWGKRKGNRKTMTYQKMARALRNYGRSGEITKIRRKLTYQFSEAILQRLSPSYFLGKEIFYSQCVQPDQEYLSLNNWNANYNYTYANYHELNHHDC
# Summary of the method: as §1
# ELF4 = ELF4 (Homo sapiens, UniProt Q99607 1-663); conditions: protein: recombinant; tags: N-terminal GST; dsDNA, one strand shown
# Sequence of ELF4 (Q99607 whole entry): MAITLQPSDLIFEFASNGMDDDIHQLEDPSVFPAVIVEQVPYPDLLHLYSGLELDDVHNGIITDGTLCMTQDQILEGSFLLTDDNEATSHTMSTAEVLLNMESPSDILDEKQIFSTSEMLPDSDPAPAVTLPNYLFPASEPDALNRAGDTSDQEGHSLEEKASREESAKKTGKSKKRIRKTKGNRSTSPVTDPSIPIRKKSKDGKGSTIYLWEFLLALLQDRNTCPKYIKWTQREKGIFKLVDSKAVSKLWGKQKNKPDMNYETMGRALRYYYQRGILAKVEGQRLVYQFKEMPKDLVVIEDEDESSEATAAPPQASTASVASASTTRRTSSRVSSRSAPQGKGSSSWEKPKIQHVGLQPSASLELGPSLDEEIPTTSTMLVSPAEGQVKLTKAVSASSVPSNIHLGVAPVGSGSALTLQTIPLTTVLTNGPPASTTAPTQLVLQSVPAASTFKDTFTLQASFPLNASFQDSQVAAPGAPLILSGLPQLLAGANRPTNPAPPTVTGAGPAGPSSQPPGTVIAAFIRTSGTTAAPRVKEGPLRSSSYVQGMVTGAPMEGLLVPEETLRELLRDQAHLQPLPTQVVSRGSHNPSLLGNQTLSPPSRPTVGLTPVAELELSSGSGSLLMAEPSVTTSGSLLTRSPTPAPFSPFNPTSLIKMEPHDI
# Summary of the method: as §1
# ELK4 = biological target: T9, ELK4 (Homo sapiens, UniProt P28324-2 1-405); conditions: protein: recombinant; tags: N-terminal GST; dsDNA, one strand shown
# T9 sequence: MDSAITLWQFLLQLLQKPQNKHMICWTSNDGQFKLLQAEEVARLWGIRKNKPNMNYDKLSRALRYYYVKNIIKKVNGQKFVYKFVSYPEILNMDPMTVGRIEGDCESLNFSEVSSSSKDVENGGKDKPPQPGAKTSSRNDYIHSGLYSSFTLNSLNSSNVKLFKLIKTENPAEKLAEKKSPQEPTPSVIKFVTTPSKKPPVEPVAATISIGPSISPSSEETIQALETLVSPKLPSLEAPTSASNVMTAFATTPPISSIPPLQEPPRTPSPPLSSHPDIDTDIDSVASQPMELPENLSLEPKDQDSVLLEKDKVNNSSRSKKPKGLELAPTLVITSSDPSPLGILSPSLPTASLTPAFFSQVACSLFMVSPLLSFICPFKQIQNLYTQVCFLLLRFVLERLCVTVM
# Summary of the method: as §1
# ETV2 = biological target: T10, ETV2 (Homo sapiens, UniProt O00321 1-342); conditions: protein: recombinant; tags: N-terminal GST; dsDNA, one strand shown
# T10 sequence: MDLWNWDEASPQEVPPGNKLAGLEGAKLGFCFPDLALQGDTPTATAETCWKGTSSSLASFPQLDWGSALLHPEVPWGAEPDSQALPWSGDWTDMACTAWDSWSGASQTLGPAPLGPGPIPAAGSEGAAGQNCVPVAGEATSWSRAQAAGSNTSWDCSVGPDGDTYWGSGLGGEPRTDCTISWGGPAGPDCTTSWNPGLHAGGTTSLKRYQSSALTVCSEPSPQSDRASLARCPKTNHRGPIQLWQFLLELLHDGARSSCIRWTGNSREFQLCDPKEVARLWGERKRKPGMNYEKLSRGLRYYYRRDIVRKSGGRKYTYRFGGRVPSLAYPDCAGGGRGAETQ
# Summary of the method: as §1
# ELF3 = biological target: T11, ELF3 (Homo sapiens, UniProt P78545 1-371); conditions: protein: recombinant; tags: N-terminal GST; dsDNA, one strand shown
# T11 sequence: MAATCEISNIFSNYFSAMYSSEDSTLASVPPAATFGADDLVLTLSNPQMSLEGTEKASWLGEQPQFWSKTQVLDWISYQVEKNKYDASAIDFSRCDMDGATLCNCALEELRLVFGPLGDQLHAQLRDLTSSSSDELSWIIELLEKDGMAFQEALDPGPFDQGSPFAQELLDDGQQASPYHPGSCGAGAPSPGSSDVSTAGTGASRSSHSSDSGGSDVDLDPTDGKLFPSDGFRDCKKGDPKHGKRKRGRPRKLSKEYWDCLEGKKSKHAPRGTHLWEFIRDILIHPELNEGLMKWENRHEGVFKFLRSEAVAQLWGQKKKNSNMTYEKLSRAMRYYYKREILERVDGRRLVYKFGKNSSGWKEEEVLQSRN
# Summary of the method: as §1
# CRX = CRX (Homo sapiens, UniProt O43186 1-299); conditions: protein: recombinant; tags: N-terminal GST; dsDNA, one strand shown
# Sequence of CRX (O43186 whole entry): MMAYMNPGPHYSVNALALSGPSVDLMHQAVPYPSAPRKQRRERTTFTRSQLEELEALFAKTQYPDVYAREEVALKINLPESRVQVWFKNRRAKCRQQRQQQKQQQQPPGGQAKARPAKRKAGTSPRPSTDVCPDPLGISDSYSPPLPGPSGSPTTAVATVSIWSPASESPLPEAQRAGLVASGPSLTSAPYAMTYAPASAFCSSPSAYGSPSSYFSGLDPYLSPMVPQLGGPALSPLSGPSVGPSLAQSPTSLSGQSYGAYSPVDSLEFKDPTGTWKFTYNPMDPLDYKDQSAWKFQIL
# Summary of the method: as §1
# ETV1 = ETV1 (Homo sapiens, UniProt P50549 1-477); conditions: protein: recombinant; tags: N-terminal GST; dsDNA, one strand shown
# Sequence of ETV1 (P50549 whole entry): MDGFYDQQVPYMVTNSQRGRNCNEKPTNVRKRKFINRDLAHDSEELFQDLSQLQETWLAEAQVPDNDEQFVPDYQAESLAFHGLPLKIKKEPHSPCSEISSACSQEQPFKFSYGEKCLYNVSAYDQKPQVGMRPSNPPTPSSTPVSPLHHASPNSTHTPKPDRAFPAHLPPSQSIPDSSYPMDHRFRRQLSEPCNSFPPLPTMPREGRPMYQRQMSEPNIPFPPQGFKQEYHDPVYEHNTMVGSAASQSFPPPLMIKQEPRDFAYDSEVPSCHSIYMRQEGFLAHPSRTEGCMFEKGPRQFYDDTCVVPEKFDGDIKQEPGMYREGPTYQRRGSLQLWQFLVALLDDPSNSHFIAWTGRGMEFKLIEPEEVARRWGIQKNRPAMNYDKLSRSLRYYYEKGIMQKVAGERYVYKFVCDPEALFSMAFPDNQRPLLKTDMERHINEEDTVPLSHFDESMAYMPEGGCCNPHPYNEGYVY
# Summary of the method: as §1
sequence,measurement,setting,value
CTATGG,binding signal,FLI1,"1.25 fold enrichment (6-mer frequency, TF over GST control)"
same,binding signal,ELK1,"1.14 fold enrichment (6-mer frequency, TF over GST control)"
same,binding signal,GABPA,"1.21 fold enrichment (6-mer frequency, TF over GST control)"
same,binding signal,ERG,"1.15 fold enrichment (6-mer frequency, TF over GST control)"
same,binding signal,ELF1,"1.19 fold enrichment (6-mer frequency, TF over GST control)"
same,binding signal,EHF,"1.3 fold enrichment (6-mer frequency, TF over GST control)"
same,binding signal,SPI1,"1.17 fold enrichment (6-mer frequency, TF over GST control)"
same,binding signal,SPIB,"1.19 fold enrichment (6-mer frequency, TF over GST control)"
same,binding signal,ELK3,"1.2 fold enrichment (6-mer frequency, TF over GST control)"
same,binding signal,FEV,"1.15 fold enrichment (6-mer frequency, TF over GST control)"
same,binding signal,ETV5,"1.23 fold enrichment (6-mer frequency, TF over GST control)"
same,binding signal,HSF1,"1.17 fold enrichment (6-mer frequency, TF over GST control)"
same,binding signal,SPIC,"1.14 fold enrichment (6-mer frequency, TF over GST control)"
same,binding signal,ELF4,"1.15 fold enrichment (6-mer frequency, TF over GST control)"
same,binding signal,ELK4,"1.24 fold enrichment (6-mer frequency, TF over GST control)"
same,binding signal,ETV2,"1.28 fold enrichment (6-mer frequency, TF over GST control)"
same,binding signal,ELF3,"1.25 fold enrichment (6-mer frequency, TF over GST control)"
same,binding signal,CRX,"1.11 fold enrichment (6-mer frequency, TF over GST control)"
same,binding signal,ETV1,"1.18 fold enrichment (6-mer frequency, TF over GST control)"

# Source: PMC7862700, “An all-to-all approach to the identification of sequence-specific readers for epigenetic DNA modifications on cytosine”
